From PubChem BioAssay (NCI)
This is part of a sample that, as a whole, favours compounds with a hit. Of some 83,000 tested, about 20% had one in any assay.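 Results are percent growth after 48 hours of single-concentration exposure. 100 means growth as in untreated cells, lower positive values show inhibition; negative values down to -100 show cell death.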 A number with no mark means an inactive call. Calls of active or inactive are those of the source. How the source made its calls: active means growth percent below 10; inactive means the rest.

What was measured:
Test in all cases: NCI-60 one-dose screen, 48 h (100 = growth as untreated, 0 = no growth, -100 = all killed)
DU-145 prostate = conditions: 10 µM unless noted
K-562 leukemia = conditions: 10 µM unless noted
MALME-3M melanoma = conditions: 10 µM unless noted
MDA-MB-231 breast = conditions: 10 µM unless noted
RXF 393 renal = conditions: 10 µM unless noted
SF-268 CNS = conditions: 10 µM unless noted
SF-295 CNS = conditions: 10 µM unless noted
SF-539 CNS = conditions: 10 µM unless noted
UACC-257 melanoma = conditions: 10 µM
M14 melanoma = conditions: 10 µM unless noted
HCT-15 colon = conditions: 10 µM unless noted
SNB-19 CNS = conditions: 10 µM unless noted
U251 CNS = conditions: 10 µM unless noted
PC-3 prostate = conditions: 10 µM unless noted
SK-MEL-5 melanoma = conditions: 10 µM unless noted
UACC-62 melanoma = conditions: 10 µM unless noted
LOX IMVI melanoma = conditions: 10 µM unless noted
SK-MEL-28 melanoma = conditions: 10 µM unless noted
HT29 colon = conditions: 10 µM unless noted
SNB-75 CNS = conditions: 10 µM unless noted

| Structure (SMILES) | growth (DU-145 prostate) | growth (K-562 leukemia) | growth (MALME-3M melanoma) | growth (MDA-MB-231 breast) | growth (RXF 393 renal) | growth (SF-268 CNS) | growth (SF-295 CNS) | growth (SF-539 CNS) | growth (UACC-257 melanoma) | growth (M14 melanoma) | growth (HCT-15 colon) | growth (SNB-19 CNS) | growth (U251 CNS) | growth (PC-3 prostate) | growth (SK-MEL-5 melanoma) | growth (UACC-62 melanoma) | growth (LOX IMVI melanoma) | growth (SK-MEL-28 melanoma) | growth (HT29 colon) [%] | growth (SNB-75 CNS) |
| --- | --- | --- | --- | --- | --- | --- | --- | --- | --- | --- | --- | --- | --- | --- | --- | --- | --- | --- | --- | --- |
| COc1ccc(OC)c([C@H]2c3[nH]c4ccccc4c3C[C@H]3C(=O)N(CCCCCCC(=O)NO)CC(=O)N23)c1 | 90.1% | 54.2% | 61.6% | 82.3% | 107% | 104% | 94.7% | 78.5% | 67.2% | 83.3% | 99.5% | 86.9% | 81.1% | 77.9% | 86.8% | 53.1% | 15% | 75.2% |  |  |
| O=c1oc2ccc(-c3ccc(F)cc3F)cc2c(=O)n1-c1ccc(F)c(F)c1 | 17.5% | 10.8% | -14.6% (active) | 7.85% (active) | -28.4% (active) | 13.7% | -12.6% (active) | 11.9% | -14.9% (active) |  | 3.09% (active) | 12.2% | 11.9% | 13.3% | -77.4% (active) | -12.8% (active) | 17.8% | 19.9% | 88.8 | 14.9% |
| Cc1cn(-c2cc(NC(=O)c3cncc(C#Cc4cnc5ccc(OCCCS(C)(=O)=O)nn45)c3)cc(C(F)(F)F)c2)cn1 | 12.6% | 11% | 11.7% | 14.4% | -74.5% (active) | -5.33% (active) | 54.6% | 6.3% (active) | 64.4% | 18% | 37.8% | 18.8% | 26.8% | 52.8% | 2.76% (active) | 21.4% | 9.26% (active) | 31.5% |  | 13.6% |
| Oc1ccc(CSc2nnc(-c3ccccc3)o2)c2cccnc12 | 30% | 10.4% | 36.1% | 47% | 24.5% | 21.8% | 2.18% (active) | 13.2% | 6.39% (active) | 15.5% | 10.6% | 17% | 10.9% | 21.8% | 6.95% (active) | 5.32% (active) | 5.66% (active) | 21.7% |  |  |
| NS(=O)(=O)c1ccc(Nc2nc(N/N=C/c3ccc(F)cc3)nc(Nc3ccccc3)n2)cc1 | 31.1% | 54.6% | 57.5% | 61.8% | 57.9% | 41.3% | 70.1% | 62.2% | 47.2% | 57.9% | 79.3% | 69.9% | 11.9% | 39.9% | 38.1% | 60.5% | 60.6% | 63.3% |  | 96.4% |
| Cc1cn(-c2cc(NC(=O)c3cncc(C#Cc4cnc5ccc(O[C@@H]6CCOC6)nn45)c3)cc(C(F)(F)F)c2)cn1 | -86.5% (active) | -17.6% (active) | -83% (active) | -35.5% (active) | -91.5% (active) | -42.1% (active) | -21.7% (active) | -90.5% (active) | -19% (active) | -96.2% (active) | -31.2% (active) | -7.45% (active) | -96.6% (active) | -0.613% (active) | -98.4% (active) | -51.7% (active) | -75.7% (active) | -46.9% (active) |  | -63.3% (active) |
| C#C[C@]1(O)CC[C@H]2[C@@H]3CC=C4c5sc(Nc6cc(Cl)ccn6)nc5CC[C@]4(C)[C@H]3CC[C@@]21C | 42.5% | 7.33% (active) | -21.9% (active) | 32.6% | -52.8% (active) | 10.7% | -68.7% (active) | -53.2% (active) | -35.3% (active) | -51.8% (active) | 3.75% (active) | -1.08% (active) | 15.1% | 7.93% (active) | -58.9% (active) | -17% (active) |  | -47.3% (active) |  | -33.2% (active) |
| C#CCOc1ccc(/C=N/Nc2nc(-c3cc4cc(Br)cc(Br)c4oc3=O)cs2)cc1 | 96.1% | 90.7% | 109% | 96% | 114% | 84.8% | 91.4% | 84.4% | 106% | 98.2% | 95.2% | 104% | 96.2% | 88.1% | 98.5% | 88.1% | 102% | 106% |  | 90.3% |
| O=C(COc1ccc(C2SCC(=O)N2c2ccc(F)cc2)cc1)c1ccccc1 (stereo not drawn) | 104% | 91.6% | 97.9% | 81.4% | 102% | 89.4% | 94.5% | 102% | 100% | 93.6% | 95.7% | 91.5% | 101% | 79.2% | 97.7% | 61.4% | 87.6% | 102% |  | 83.1% |
| CC(C)(C)OC(=O)N1CCN(S(=O)(=O)/N=C2\NC(=O)NC2=C(Cl)Cl)CC1 | 101% | 12.6% | 80.7% | 80.7% | 70.8% | 97% | 102% | 99.1% | 96.1% | 103% | 10.9% | 81.1% | 90.6% | 97.5% | 95.9% | 96.3% | 64.3% | 85.7% |  |  |
| CCOc1ccc2nc(NC(=O)Nc3ccccc3C)sc2c1 | 70.3% | 14.6% | 48.6% | 71.2% | 49.5% | 78.6% | 35.2% | 57.1% | 68.4% | 23.4% | 27% | 53.8% | 48.2% | 57.6% | 59.6% | 47.2% |  | 54.1% |  |  |
| Nc1cc(F)ccc1NC(=O)c1ccc(NC(=O)C/C=C/c2cccnc2)cn1 | -3.71% (active) | 20% | 11.6% | 45.3% | -17.5% (active) | 30.8% | 22.3% | 6.21% (active) | 17.8% |  | 19.8% | 31.7% | 17.9% | 36.9% | -58.1% (active) | 5.97% (active) | 16.6% | -9.71% (active) | 11.4 | 31.9% |
| COc1ccc(-c2ccnc3c(C#N)c(Nc4ccccc4)nn23)cc1OC | 93.9% | 93.6% | 110% | 64.2% | 15.8% | 86.4% | 93.2% | 78.8% | 104% | 117% | 88.8% | 95.1% | 87.7% | 89.2% | 74.2% | 85.3% | 90.9% | 90.7% |  | 51.4% |
| Cc1ccc(NC(=O)N[C@@H](Cc2cc(F)cc(F)c2)C(=O)NC2C(=O)N3CCC[C@H]3C(=O)N3CCCC[C@H]3C(=O)N[C@@H](C)C(=O)N3C[C@H](C)C[C@H]3C(=O)O[C@H]2C)c(F)c1 (stereo partly drawn) | 25.7% | 20.2% | 44.3% | 34.6% | -7.39% (active) | 34.9% | 9.62% (active) | 39.2% | 16.9% | 23% | 14.1% | 26.3% | 28.3% | 15% | 2.32% (active) | 30.3% | 25.3% | 44.1% |  | 34.7% |
| COc1cc(/C=N/n2cnc3oc(-c4ccccc4)cc3c2=N)cc(CN2CCCCC2)c1O | -82.8% (active) | 3.54% (active) | -81% (active) | -73.4% (active) | -66.7% (active) | -66.9% (active) | -96% (active) | -87.9% (active) | -27% (active) | -83.5% (active) | -79.8% (active) | -41.3% (active) | -66.5% (active) | -31% (active) | -89.7% (active) | -74.8% (active) | -86.6% (active) | -85.8% (active) |  |  |
